PubChem BioAssay AID1159580 (chemical genetic matrix, 2015)
In all, about 5,500 compounds went through this assay and about 2,000 (36%) were called active. Roughly 18% stayed inconclusive and do not appear here. Rule as the data show it: active = normalized growth mostly below about 0.91 (no sharp cut-off); inconclusive = no clear call, values can overlap the other calls; inactive = mostly above about 0.92. This is one part of the list.

Assay: chemical genetic growth profiling, strain panel (AID 1159580);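 also: tested at 20 µM; growth read once vehicle control cultures reached saturation at 30 °C; 1 = growth at the plate median or of vehicle wells; lower values mean less growth of the strain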
Conditions: growth OD
[1] = S. cerevisiae deletion strains, locus YAL040C, strain CLN3, active compounds read low
[2] = S. cerevisiae deletion strains, locus YCL061C, strain MRC1 (second series), active compounds read low
[3] = S. cerevisiae deletion strains, locus YDR363W, strain ESC2, active compounds read low
[4] = S. cerevisiae deletion strains, locus YER002W, strain NOP16, active compounds read low
[5] = S. cerevisiae deletion strains, locus YGR078C, strain PAC10, active compounds read low
[6] = S. cerevisiae deletion strains, locus YJR075W, strain HOC1, active compounds read low
[7] = S. cerevisiae deletion strains, locus YMR307W, strain GAS1, active compounds read low
[8] = S. cerevisiae deletion strains, locus YNL128W, strain TEP1, active compounds read low
[9] = S. cerevisiae deletion strains, locus YNL153C, strain GIM3, active compounds read low
[10] = S. cerevisiae deletion strains, locus YNL175C, strain NOP13, active compounds read low
[11] = S. cerevisiae deletion strains, locus YNL197C, strain WHI3, active compounds read low
[12] = S. cerevisiae deletion strains, locus YNL224C, strain SQS1, active compounds read low
[13] = S. cerevisiae deletion strains, locus YOR083W, strain WHI5 (second series), active compounds read low
[14] = S. cerevisiae deletion strains, locus YPL241C, strain CIN2, active compounds read low
[15] = S. cerevisiae deletion strains, locus YMR263W, strain SAP30, active compounds read low

Measured: normalized growth

O=C(O)CNC(=O)C(CS)Cc1ccccc1 (stereo not given)
inactive: S. cerevisiae deletion strains, locus YAL013W, strain DEP1, active compounds read low 1.01 | [1] 1.05 | [2] 1 | [3] 1.01 | [4] 0.994 | [5] 1.01 | [6] 0.996 | [7] 1 | [8] 1.02 | [9] 1.07 | [10] 1.01 | [11] 0.967 | [12] 1 | S. cerevisiae deletion strains, locus YNL322C, strain KRE1, active compounds read low 0.995 | [13] 1.04 | S. cerevisiae deletion strains, locus YPL055C, strain LGE1, active compounds read low 1.01 | [14] 1.01

CC(=O)SC1CC2=CC(=O)CC[C@]2(C)C2CC[C@@]3(C)C(CC[C@@]34CCC(=O)O4)C12 (stereo not given in full)
inactive: [1] 0.996 | [2] 1 | S. cerevisiae deletion strains, locus YDR150W, strain NUM1, active compounds read low 1.01 | [3] 1 | [4] 0.982 | [5] 1.01 | S. cerevisiae deletion strains, locus YGR229C, strain SMI1, active compounds read low 1.01 | [6] 1.01 | [15] 0.99 | [7] 1.03 | [8] 0.986 | [10] 1.01 | [11] 0.999 | [12] 1 | [13] 1.01 | [14] 1.01

CC(=O)O[C@@H]1CC2C(C)(C)C(=O)[C@@H]3O[C@@H]3[C@]2(C)C2CC[C@]3(C)C(=CC(=O)O[C@H]3c3ccoc3)[C@@]21C (stereo not given in full)
inactive: S. cerevisiae deletion strains, locus YBR021W, strain FUR4, active compounds read low 0.995 | S. cerevisiae deletion strains, locus YBR229C, strain ROT2, active compounds read low 0.94 | S. cerevisiae deletion strains, locus YCL029C, strain bik1, active compounds read low 0.967 | S. cerevisiae deletion strains, locus YDL035C, strain GPR1, active compounds read low 0.958 | S. cerevisiae deletion strains, locus YDL074C, strain BRE1, active compounds read low 0.989 | S. cerevisiae deletion strains, locus YDL101C, strain DUN1, active compounds read low 0.994 | S. cerevisiae deletion strains, locus YDL134C, strain PPH21, active compounds read low 0.988 | S. cerevisiae deletion strains, locus YDL185W, strain tfp1, active compounds read low 0.964 | S. cerevisiae deletion strains, locus YDL192W, strain arf1, active compounds read low 0.976 | S. cerevisiae deletion strains, locus YDR101C, strain arx1, active compounds read low 0.975 | S. cerevisiae deletion strains, locus YDR162C, strain NBP2, active compounds read low 0.98 | S. cerevisiae deletion strains, locus YDR318W, strain mcm21, active compounds read low 0.995 | S. cerevisiae deletion strains, locus YDR388W, active compounds read low 0.999 | S. cerevisiae deletion strains, locus YDR502C, strain sam2, active compounds read low 1.01 | S. cerevisiae deletion strains, locus YEL061C, strain CIN8, active compounds read low 0.979 | S. cerevisiae deletion strains, locus YER110C, active compounds read low 0.975 | S. cerevisiae deletion strains, locus YER155C, strain BEM2, active compounds read low 0.998 | S. cerevisiae deletion strains, locus YER167W, strain BCK2, active compounds read low 0.981 | S. cerevisiae deletion strains, locus YGL078C, strain dbp3, active compounds read low 1.01 | S. cerevisiae deletion strains, locus YGL086W, strain mad1, active compounds read low 0.99 | S. cerevisiae deletion strains, locus YGL248W, strain PDE1, active compounds read low 1.01 | [5] 1.01 | S. cerevisiae deletion strains, locus YGR135W, strain pre9, active compounds read low 1.07 | S. cerevisiae deletion strains, locus YGR252W, strain gcn5, active compounds read low 0.997 | S. cerevisiae deletion strains, locus YHR030C, strain SLT2, active compounds read low 0.989 | S. cerevisiae deletion strains, locus YHR079C, strain IRE1 (second series), active compounds read low 0.985 | S. cerevisiae deletion strains, locus YHR094C, strain hxt1, active compounds read low 0.981 | S. cerevisiae deletion strains, locus YHR129C, strain ARP1, active compounds read low 0.988 | S. cerevisiae deletion strains, locus YHR200W, strain rpn10, active compounds read low 0.985 | S. cerevisiae deletion strains, locus YIL066C, strain RNR3, active compounds read low 0.948 | S. cerevisiae deletion strains, locus YIL073C, strain SPO22, active compounds read low 0.956 | S. cerevisiae deletion strains, locus YIL125W, strain kgd1, active compounds read low 0.987 | S. cerevisiae deletion strains, locus YIR030C, strain dcg1, active compounds read low 0.99 | S. cerevisiae deletion strains, locus YJL095W, strain BCK1, active compounds read low 1.04 | S. cerevisiae deletion strains, locus YJL134W, strain LCB3, active compounds read low 0.982 | S. cerevisiae deletion strains, locus YJL168C, strain set2, active compounds read low 0.996 | S. cerevisiae deletion strains, locus YJL187C, strain SWE1 (second series), active compounds read low 1.01 | S. cerevisiae deletion strains, locus YJR043C, strain POL32, active compounds read low 0.96 | [6] 1 | S. cerevisiae deletion strains, locus YKL009W, strain mrt4, active compounds read low 0.976 | S. cerevisiae deletion strains, locus YKL068W, active compounds read low 0.986 | S. cerevisiae deletion strains, locus YKL085W, strain MDH1 (second series), active compounds read low 0.996 | S. cerevisiae deletion strains, locus YKL085W, strain MDH1, active compounds read low 0.996 | S. cerevisiae deletion strains, locus YKR001C, strain vps1, active compounds read low 0.971 | S. cerevisiae deletion strains, locus YLR039C, strain RIC1, active compounds read low 0.99 | S. cerevisiae deletion strains, locus YLR058C, strain SHM2, active compounds read low 0.974 | S. cerevisiae deletion strains, locus YLR102C, strain apc9, active compounds read low 0.981 | S. cerevisiae deletion strains, locus YLR262C, strain YPT6, active compounds read low 0.963 | S. cerevisiae deletion strains, locus YLR268W, strain sec22, active compounds read low 0.948 | S. cerevisiae deletion strains, locus YLR330W, strain CHS5, active compounds read low 0.988 | S. cerevisiae deletion strains, locus YLR371W, strain rom2, active compounds read low 0.979 | S. cerevisiae deletion strains, locus YLR418C, strain cdc73, active compounds read low 0.993 | S. cerevisiae deletion strains, locus YML016C, strain PPZ1, active compounds read low 0.972 | S. cerevisiae deletion strains, locus YML032C, strain rad52, active compounds read low 0.962 | S. cerevisiae deletion strains, locus YML124C, strain tub3, active compounds read low 0.991 | S. cerevisiae deletion strains, locus YMR078C, strain ctf18, active compounds read low 0.993 | S. cerevisiae deletion strains, locus YMR223W, strain ubp8, active compounds read low 1 | [15] 1.01 | [7] 0.999 | S. cerevisiae deletion strains, locus YNL067W, strain RPL9B, active compounds read low 1.03 | [8] 0.948 | [9] 1.02 | S. cerevisiae deletion strains, locus YNL233W, strain BNI4, active compounds read low 1.03 | S. cerevisiae deletion strains, locus YNL250W, strain rad50, active compounds read low 1.01 | S. cerevisiae deletion strains, locus YNL271C, strain bni1, active compounds read low 0.999 | S. cerevisiae deletion strains, locus YNL298W, strain CLA4, active compounds read low 0.995 | S. cerevisiae deletion strains, locus YNL307C, strain MCK1, active compounds read low 0.987 | S. cerevisiae deletion strains, locus YNR052C, strain pop2, active compounds read low 1.04 | S. cerevisiae deletion strains, locus YOL012C, strain htz1 0.875 | S. cerevisiae deletion strains, locus YOL147C, strain pex11, active compounds read low 0.993 | S. cerevisiae deletion strains, locus YOR061W, strain CKA2, active compounds read low 0.936 | S. cerevisiae deletion strains, locus YOR069W, strain VPS5, active compounds read low 0.995 | S. cerevisiae deletion strains, locus YOR136W, strain idh2, active compounds read low 0.99 | S. cerevisiae deletion strains, locus YOR144C, strain elg1, active compounds read low 0.988 | S. cerevisiae deletion strains, locus YOR184W, strain ser1, active compounds read low 0.963 | S. cerevisiae deletion strains, locus YOR316C, strain cot1, active compounds read low 0.986 | S. cerevisiae deletion strains, locus YPR119W, strain clb2, active compounds read low 0.993 | S. cerevisiae deletion strains, locus YPR141C, strain kar3, active compounds read low 0.989 | S. cerevisiae deletion strains, locus YPR163C, strain tif3, active compounds read low 0.982 | S. cerevisiae deletion strains, locus YPR167C, strain met16, active compounds read low 0.999 | S. cerevisiae deletion strains, strain wtn01, active compounds read low 0.96 | S. cerevisiae strains, strain wild type, active compounds read low 0.973
